About 320 (3.2%) of roughly 10,000 compounds were called active. The sample holds actives, similar compounds and a random draw of the others, so the mix is not that of the screen. Values without a mark were called inactive. Cut-off read from the data, not from the text of the source: active = CPE inhibition mostly above about 9.1% (no sharp cut-off); inactive = mostly below about 7.2%.
Assay: antivirals protecting cells from dengue CPE – CPE readout, HTS (AID 540333)
Details: Dengue virus CPE inhibition in host cells, at 20 µM; active compounds read high

| SMILES | CPE inhibition |
| --- | --- |
| COC(=O)C1=C(c2ccc3ccccc3c2)C[C@@H]2CC[C@H]1N2C(=O)NC1Cc2ccccc2C1 | 6.91% |
| Cc1c(C(c2ccc(O)cc2)c2c(O)c3ccccc3oc2=O)c(=O)n(-c2ccccc2)n1C (stereo not given) | 0.205% |
| CN1C(=O)C(=Cc2ccc(N3CCOCC3)o2)C(=O)N(C)C1=O | inactive |
| O=C(N/N=C/c1c(O)n(CCc2ccccc2)c(=O)[nH]c1=O)c1ccncc1 | 0.65% |
| N#CC(C#N)=Cc1ccc(-c2ccccc2F)o1 | 12.6% (active) |
| COC(=O)C1=C(c2ccc(F)cc2F)C[C@@H]2CC[C@H]1N2C(=O)NCCOc1ccccc1Cl | 3.74% |
| CCCc1nc2ccc(Br)cc2c(=O)n1-c1ccc([N+](=O)[O-])c(C(F)(F)F)c1 | 0.98% |
| COC(=O)C1=C(c2cc3ccccc3o2)C[C@@H]2CC[C@H]1N2C | 0.83% |
| COc1ccc(/C=C/C(=O)c2c(O)n(CCC3=CCCCC3)c(=O)[nH]c2=O)cc1 | 9.38% (active) |
| CCC(=NCCC(c1ccccc1)c1ccccc1)c1c(O)[nH]c(=O)[nH]c1=O | 2.3% |
| CC(C)N1C(=O)NC(=O)C2(Cc3cc([N+](=O)[O-])ccc3N(C)C2c2ccccc2)C1=O (stereo not given) | 1.19% |
| CN1c2ccc([N+](=O)[O-])cc2CC2(C(=O)NC(=O)NC2=O)C1c1ccccc1 (stereo not given) | inactive |
| CN(C)S(=O)(=O)c1cc(NC(=O)COC(=O)Cc2ccccc2)ccc1Cl | inactive |
| O=C1CN=C(c2ccccc2)c2cc(Br)ccc2N1Cc1cc(=O)n2ccccc2n1 | 0.155% |
| COC(=O)C1=C(c2ccc(S(C)(=O)=O)cc2)C[C@@H]2CC[C@H]1N2C(=O)NCc1ccc(C(F)(F)F)cc1 | 0.31% |
| CN1c2ccc([N+](=O)[O-])cc2CC2(C(=O)NC(=O)N(c3ccccc3)C2=O)C1c1ccccc1 (stereo not given) | 15.4% (active) |
| O=C(Nc1ccccc1)c1c(O)[nH]c(=O)[nH]c1=O | inactive |
| CCCNC(=O)N1[C@H]2CC[C@@H]1C(C(=O)OC)=C(c1cc3ccccc3o1)C2 | 4.1% |
| CC(ON1CC1(C(F)(F)F)C(F)(F)F)(C(N)=O)C(N)=O (stereo not given) | 0.53% |
| Cc1ccc(-n2c(O)c(/C=N/N3CCOCC3)c(=O)[nH]c2=S)cc1 | 0.115% |
| O=C(N/N=C/c1c(O)n(CCC2=CCCCC2)c(=O)[nH]c1=O)c1ccccc1 | 0.065% |
| C/C(=N\Nc1ccccc1)c1c(O)n(Cc2ccccc2)c(=O)[nH]c1=O | inactive |
| Cc1ccc(CN2C(=O)CN=C(c3ccccc3)c3ccccc32)cc1 | 9.14% (active) |
| COC(=O)C1=C(c2cc3ccccc3o2)C[C@@H]2CC[C@H]1N2C(=O)NCc1cccc2ccccc12 | 16.2% (active) |
| c1ccc(-c2[nH]c(-c3ccccc3)[n+](CC3CO3)c2-c2ccccc2)cc1 (stereo not given) | 16.7% (active) |
| O=C(/C=C/c1ccc2c(c1)OCO2)c1c(O)n(CCC2=CCCCC2)c(=O)[nH]c1=O | 4.09% |
| O=C(NCCCN1CCOCC1)C(Cl)(Cl)Cl | inactive |
| COC(=O)C1=C(c2ccc(F)cc2F)C[C@@H]2CC[C@H]1N2C(=O)NC(C)C | inactive |
| COC(=O)C1=C(c2ccc(C(C)=O)cc2)C[C@@H]2CC[C@H]1N2C(=O)N1CCCCC1 | inactive |
| CCOC(=O)CCCCCNC(=O)c1c(O)[nH]c(=O)[nH]c1=O | inactive |
